Screening data deposited in PubChem BioAssay by Sanford-Burnham Center for Chemical Genomics.
TIM10 inh = growth inhibitors of TIM10 yeast strain; 330,000 tested, 1.4% active; inhibition, % at 10 µM; S. cerevisiae TIM10 strain growth, BacTiter-Glo luminescence, 24 h; AID 463195;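 active means inhibition of 40% or more at the single tested concentration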;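 further: wild-type TIM10 isogenic control strain grown at permissive 25 °C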
tim23-1 inh = inhibits growth of tim23-1 mutant yeast; S. cerevisiae tim23-1 growth, BacTiter-Glo luminescence, 24 h; inhibition, % at 20 µM; 330,000 tested, 1.3% active; AID 463212;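 active means growth inhibition of the mutant yeast at or above 50%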;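 further: temperature-sensitive mutant grown at 25 °C; plate controls were DMSO-treated mutant yeast for no effect and medium wells lacking yeast for full effect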
tim10-1 inh = inhibits growth of tim10-1 mutant yeast | S. cerevisiae tim10-1 ts strain growth, BacTiter-Glo, 24 h | inhibition, % at 20 µM | 330,000 tested, 2.2% active | AID 463190;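 active means inhibition of at least 40%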;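 further: mutant grown at 25 °C; 0% = DMSO wells with yeast and 100% = wells holding no yeast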
NLRP3 yeast inh = NALP3 inhibition in yeast. Yeast reconstituted NLRP3/ASC/caspase-1, beta-gal luminescence, 24 h. inhibition, % at 10 µM. 330,000 tested, 0.39% active;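 active means inhibition of 50% or more; inactive means inhibition below 50%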;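 further: plate controls were induced DMSO wells for no effect and uninduced yeast grown without galactose for full effect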
NALP1 inh = inhibitors of NALP1 inflammasome in yeast. S. cerevisiae NALP1/ASC/caspase-1 growth, X-gal OD620, 72 h. inhibition, % at 10 µM. 280,000 tested, 0.61% active. AID 2071; in the data active means inhibition mostly above about 24%, no sharp cut-off; inactive means mostly below about 32%
tim10-1 conf = tim10-1 yeast growth inhibition, confirmed. shares compounds with tim10-1 inh. S. cerevisiae tim10-1 ts strain growth, BacTiter-Glo, 24 h. inhibition, % at 20 µM. 7,400 tested, 56% active. AID 463213;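 active means inhibition of yeast growth at or above a set limit in either of two repeat tests at 20 µM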;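 further: tim10-1 mutant grown at permissive 25 °C to find synthetic lethal compounds; 0% = DMSO yeast wells and 100% = medium wells without yeast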
TIM10 conf = TIM10 yeast growth inhibition, confirmed. shares compounds with TIM10 inh. S. cerevisiae tim10 strain growth, BacTiter-Glo luminescence, 24 h. inhibition, % at 10 µM. 4,600 tested, 63% active. AID 463215;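 active means inhibition of yeast growth at or above a set limit in either of two replicates at 10 µM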;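 further: this counterscreen used the strain with wild-type TIM10; 0% = yeast with DMSO and 100% = medium wells lacking yeast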
tim23-1 confirm = tim23-1 yeast growth inhibition, confirmed; shares compounds with tim23-1 inh; inhibition, % at 20 µM; 4,400 tested, 83% active; S. cerevisiae tim23-1 growth, BacTiter-Glo luminescence, 24 h; AID 463218;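 active means inhibition above about 39% in either of two replicate wells at 20 µM, limit read from the data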;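 further: temperature-sensitive tim23-1 mutant grown at 25 °C; 0% = DMSO wells with yeast and 100% = medium wells without yeast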
Numbers without * were called inactive. This is a sample that favours compounds with a hit; in the whole collection about 4% have one here.

`CC(=O)NCCn1c(SCc2ccc(C)cc2C)nc2ccccc2c1=O` gave TIM10 inh 34, tim23-1 inh 56*, tim10-1 inh 40*, NLRP3 yeast inh 18, NALP1 inh -1, tim10-1 conf 27 and tim23-1 confirm 33.
COc1ccc(C(=O)N2CCCc3ccccc32)cc1 was read as TIM10 inh -11, tim23-1 inh 4, tim10-1 inh 25, NLRP3 yeast inh 35 and NALP1 inh 23.
Screening O=c1cc(CN2CCc3ccccc32)c2ccc(O)cc2o1 returned TIM10 inh 20, tim23-1 inh 51*, tim10-1 inh 44*, NLRP3 yeast inh -3, NALP1 inh 8, tim10-1 conf 32* and tim23-1 confirm 48*.
O=C(/C=C/c1ccc(F)cc1)N1CCN(c2ccccn2)CC1 was read as TIM10 inh 2, tim23-1 inh 10, tim10-1 inh 13, NLRP3 yeast inh 23 and NALP1 inh 33.
For CCC1CCCCN1S(=O)(=O)c1ccc(NC(=O)c2cccs2)cc1 (stereo not drawn) the results were TIM10 inh 64*, tim23-1 inh 72*, tim10-1 inh 72*, NLRP3 yeast inh 7, NALP1 inh 34, tim10-1 conf 65*, TIM10 conf 68* and tim23-1 confirm 78*.
For O=C(Nc1ccc(N2CCN(C(=O)c3cccs3)CC2)cc1)c1ccc(F)cc1 the results were TIM10 inh 30, tim23-1 inh 27, tim10-1 inh 24, NLRP3 yeast inh 4 and NALP1 inh 19.
Screening O=S(=O)(Nc1ccc(-c2nc3ccccc3o2)cc1)c1ccccc1 returned TIM10 inh 52*, tim23-1 inh 61*, tim10-1 inh 47*, NLRP3 yeast inh 47, NALP1 inh 31, tim10-1 conf 40*, TIM10 conf 36* and tim23-1 confirm 53*.
O=c1cc(CSc2nc(NCc3ccccc3)c3ccccc3n2)nc2ccc(Cl)cn12 was read as TIM10 inh 11, tim23-1 inh -3, tim10-1 inh 8, NLRP3 yeast inh -3 and NALP1 inh 29.
O=C(Nc1ccon1)Nc1ccc(Cl)cc1Cl was read as TIM10 inh 30, tim23-1 inh 28, tim10-1 inh 33, NLRP3 yeast inh -15 and NALP1 inh 9.
For Cc1cccc(/C(N)=N/OC(=O)N2c3ccccc3Sc3ccccc32)c1 the results were TIM10 inh 83*, tim23-1 inh 60*, tim10-1 inh 65*, NLRP3 yeast inh 46, NALP1 inh -11, tim10-1 conf 52*, TIM10 conf -32 and tim23-1 confirm 45*.
CCCOc1ccc(C(=O)N/N=C/c2c[nH]c3ccc(Br)cc23)cc1 was read as TIM10 inh 18, tim23-1 inh 55*, tim10-1 inh 43*, NLRP3 yeast inh 18, NALP1 inh 5, tim10-1 conf 37* and tim23-1 confirm 54*.
Screening COc1ccc(C(CNC(=O)c2oc3ccc(Br)cc3c2C)N2CCCCC2)cc1 (stereo not drawn) returned TIM10 inh 26, tim23-1 inh 23, tim10-1 inh 29, NLRP3 yeast inh 23 and NALP1 inh 11.
`O=C(c1nnsc1S(=O)c1ccc(Cl)cc1)N1CCOCC1` (stereo not drawn) gave TIM10 inh 33, tim23-1 inh 57*, tim10-1 inh 60*, NLRP3 yeast inh 14, NALP1 inh 67*, tim10-1 conf 42* and tim23-1 confirm 90*.
Screening COC(=O)c1sccc1N(C)S(C)(=O)=O returned TIM10 inh -11, tim23-1 inh 8, tim10-1 inh 2, NLRP3 yeast inh 17 and NALP1 inh 17.
`COc1cc2sc3cc(NCc4ccc5c(c4)OCO5)ccc3c(=O)c2cc1OC` gave TIM10 inh 21, tim23-1 inh 24, tim10-1 inh 13 and NLRP3 yeast inh 16.
Screening CCCCc1ccc(/C=C2\C(=O)c3ccccc3C(O)=C2C(=O)OCC)cc1 returned TIM10 inh 47*, tim23-1 inh 50*, tim10-1 inh 64*, NLRP3 yeast inh 34, NALP1 inh 39, tim10-1 conf 55*, TIM10 conf 47* and tim23-1 confirm 59*.
Screening Cc1nnnn1/C(=C\c1ccccc1)C(=O)OCC(=O)Nc1ccc(Cl)cc1F returned TIM10 inh 96*, tim23-1 inh 80*, tim10-1 inh 44*, NLRP3 yeast inh 36, tim10-1 conf 22, TIM10 conf 75* and tim23-1 confirm 40*.
For O=C(CNC(=O)N1CC(=O)Nc2ccccc21)NCCc1c[nH]c2ccccc12 the results were TIM10 inh 0, tim23-1 inh 7, tim10-1 inh -10, NLRP3 yeast inh 7 and NALP1 inh 12.
For COc1cc(C(=O)O[C@H]2CC(C)=CC[C@@]3(C)CC[C@@](O)(C(C)C)[C@H]23)ccc1O the results were TIM10 inh 29, tim23-1 inh 54*, tim10-1 inh 50*, NLRP3 yeast inh 2, NALP1 inh -11, tim10-1 conf 40* and tim23-1 confirm 57*.
`O=C(CNc1ccc(Br)cc1)NC(=O)NC1CCCCC1` gave TIM10 inh 26, tim23-1 inh 59*, tim10-1 inh 48*, NLRP3 yeast inh 4, tim10-1 conf 37* and tim23-1 confirm 37.
`O=C(O)C1CC=CCC1C(=O)N1CCN(c2nc(-c3ccccc3)c3ccccc3n2)CC1` (stereo not drawn) gave TIM10 inh 6, tim23-1 inh 6, tim10-1 inh 15, NLRP3 yeast inh 19 and NALP1 inh 5.
`Cc1ccc(C)c(NC(=S)N/N=C2/CCCCc3ccccc32)c1` gave TIM10 inh 45*, tim23-1 inh 57*, tim10-1 inh 54*, NLRP3 yeast inh 43, NALP1 inh 33, tim10-1 conf 35*, TIM10 conf -1 and tim23-1 confirm 44*.
`N#C/C(=C\c1ccc(F)c(Br)c1)C(=O)NC1CC1` gave TIM10 inh 44*, tim23-1 inh 84*, tim10-1 inh 48*, NLRP3 yeast inh 12, NALP1 inh 2, tim10-1 conf 46*, TIM10 conf 58* and tim23-1 confirm 74*.
CC(C)C(NC(=O)c1ccccc1)C(=O)OCC(=O)N1CCN(c2ccccc2)CC1 (stereo not drawn) was read as TIM10 inh 4, tim23-1 inh 6, tim10-1 inh -3 and NLRP3 yeast inh 27.
Screening CC(=O)N1CCN(Cc2nc3ccc(Cl)cc3n2CCO)CC1 returned TIM10 inh 4, tim23-1 inh 2, tim10-1 inh -16, NLRP3 yeast inh 0 and NALP1 inh 6.
